This is an account of results in PubChem BioAssay AID624151 (Broad Institute, 2012).

In all, about 28,000 compounds went through this assay and about 410 (1.5%) were called active. Cut-off read from the data, not from the text of the source: active = activation above about 52%; inconclusive = no clear call, values can overlap the other calls; inactive = below that. Many of the other results were omitted from the sample, so actives are more common in it than they were.

A short description of this assay: mutant p53 pathway re-activators, primary screen, cell-based, SW480, luciferase, single point, HTS (AID 624151). The conditions noted are these: SW480 PUMA-promoter luciferase, p53 mutant reactivation; at 9.98 µM; hits give high values.
Regarding `O=C(CN1CCOCC1)Nc1ccc(NC(=O)CN2CCOCC2)c(Cl)c1`, the activation is -19.4% (inactive).

In the case of `COc1ccc(OC)c(NC(=O)CSc2n[nH]c(-c3ccncc3)n2)c1`, the activation is -8.93% (inactive).

As for `COc1ccc(S(=O)(=O)N(C)C[C@H]2OCCCC[C@@H](C)Oc3ccc(NC(=O)NC(C)C)cc3C(=O)N([C@H](C)CO)C[C@H]2C)cc1`, the activation is -3.86% (inactive).

Regarding `COc1ccccc1CC(=O)Nc1ccc(-c2nnc(-c3ccc(C)cc3)o2)cc1`, the activation is -31.3% (inactive).

Consider `COc1cccc(C#Cc2cnc3c(c2)C(=O)N([C@@H](C)CO)C[C@H](C)[C@@H](CN(C)C(=O)C2CCC2)O3)c1`, for which the activation is 9.52% (inactive).

Consider `Cc1ccc(S(=O)(=O)Nc2ccc3c(c2)C(=O)N([C@H](C)CO)C[C@@H](C)[C@H](CN(C)S(=O)(=O)c2ccc(C)cc2)OCCCC[C@@H](C)O3)cc1`, for which the activation is -37.2% (inactive).

Consider `COc1ccccc1-c1cnc2c(c1)C(=O)N([C@H](C)CO)C[C@H](C)[C@@H](CN(C)CC1CCOCC1)O2`, for which the activation is 5.27% (inactive).

Turning to `Cc1cc(=O)[nH]c(SCCCOc2ccccc2-c2ccccc2)n1`, the activation was -15.4% (inactive).

In the case of `COc1ccc(C(=O)Nc2cc(C)ccc2NC(=O)COc2ccccc2)cc1`, the activation was 28% (inactive).

For `Cc1ccc2c(c1)CCCN2S(=O)(=O)c1cc(OCC(N)=O)c(C)cc1Cl`, the activation is -21.2% (inactive).

Turning to `CC(=O)Oc1ccc(C(=O)N(C(=O)c2ccc(OC(C)=O)cc2)c2cc(C)ccn2)cc1`, the activation was 6.89% (inactive).

Turning to `C[C@@H]1CN([C@H](C)CO)S(=O)(=O)c2ccc(-c3cncnc3)cc2O[C@H]1CN(C)C(=O)Cc1ccccc1`, the activation is -1.41% (inactive).

Take `Cn1nnc(NC(=O)COc2ccc(Cl)cc2Cl)n1`: the activation is 70.8% (active).

In the case of `CCc1ccccc1NC(=O)Cn1cnc2scc(-c3ccc(OC)cc3)c2c1=O`, the activation is -10.3% (inactive).

`CC(=O)Nc1ccc(NC(=O)CSc2nnc3c4cc(Br)ccc4n(C)c3n2)cc1`: the activation is -24.7% (inactive).

For `C[C@@H]1CN([C@@H](C)CO)C(=O)c2c(c3ccccc3n2C)-c2ccccc2CO[C@@H]1CN(C)S(=O)(=O)CC(F)(F)F`, the activation is 6.74% (inactive).

As to `COc1ccc(NC(=O)Cn2cnc3sc(C)c(C)c3c2=O)cc1`, the activation was 4.48% (inactive).

With `Cc1ccc(S(=O)(=O)N(C)C[C@@H]2Oc3c(NC(=O)C4CC4)cccc3C(=O)N([C@H](C)CO)C[C@@H]2C)cc1`, the activation was -8.13% (inactive).

As for `CCCNC(=O)N(C)C[C@@H]1Oc2ncc(-c3ccccc3F)cc2C(=O)N([C@@H](C)CO)C[C@H]1C`, the activation is 16.1% (inactive).

On to `CCOc1ccc2c(=O)c(Oc3ccccc3Br)coc2c1`, for which the activation is 53.9% (active).

As for `Cc1ccc2nc(-c3ccc(Cl)c(NC(=O)COc4ccc(Br)cc4)c3)oc2c1`, the activation was 91.4% (active).

In the case of `C[C@@H]1CN([C@H](C)CO)C(=O)c2cc(-c3ccc(C#N)cc3)cnc2O[C@@H]1CN(C)CC1CC1`, the activation is -0.916% (inactive).

Turning to `O=C(CSc1nnc(-c2ccco2)n1-c1ccccc1)Nc1ccc(F)cc1`, the activation was 7.08% (inactive).

Turning to `COc1ccc(C(=O)CSc2nnc(-c3cccc(C)c3)n2-c2ccccc2)cc1`, the activation is -17.1% (inactive).
